MmCpn inh: inhibitors of Methanococcus maripaludis chaperonin TRiC (MmCpn) | purified Mm-Cpn ATPase, ADP Transcreener TR-FRET | Potency, µM (top dose mostly 76.9 µM), inactives show at the top dose activity, negative = inhibition, actives largely listed as inhibitors | actives 0.031% (n = 330,000) | AID 504842; also: potency is read from the fitted curve at half-maximal effect; nearly all actives have a fitted effect of over 80% in size
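Purified archaeal chaperonin (25 nM final) was preincubated with compound for 10 min at 37°C, then ATP (10 uM final) was added for 30 min at 37°C in Tris pH 7.4/KCl/MgCl2/DTT buffer. ADP was quantified by HTRF Transcreener TR-FRET.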
PLK1 PBD inh: PLK1 (human) polo-box domain binding inhibition | P53350 | Potency, µM, inactives show max response, negative = inhibition, hits mostly inhibitors | Plk1 PBD binding of FITC phosphopeptide, fluorescence polarization | AID 720504 | actives 2.8% (n = 360,000); also: potency is read from the fitted curve at half-maximal effect; series mostly up to about 57 µM; nearly all actives have a fitted effect of over 65% in size
VDR inh: blocks the human vitamin D receptor; P11473; VDR-SRC2-3 peptide fluorescence polarization, 2 h; Potency, µM, inactives show max response, negative = inhibition, usual class: inhibitors; actives 0.93% (n = 400,000); also: potency is read from the fitted curve at half-maximal effect
Target sequence (P11473 whole entry, looked up): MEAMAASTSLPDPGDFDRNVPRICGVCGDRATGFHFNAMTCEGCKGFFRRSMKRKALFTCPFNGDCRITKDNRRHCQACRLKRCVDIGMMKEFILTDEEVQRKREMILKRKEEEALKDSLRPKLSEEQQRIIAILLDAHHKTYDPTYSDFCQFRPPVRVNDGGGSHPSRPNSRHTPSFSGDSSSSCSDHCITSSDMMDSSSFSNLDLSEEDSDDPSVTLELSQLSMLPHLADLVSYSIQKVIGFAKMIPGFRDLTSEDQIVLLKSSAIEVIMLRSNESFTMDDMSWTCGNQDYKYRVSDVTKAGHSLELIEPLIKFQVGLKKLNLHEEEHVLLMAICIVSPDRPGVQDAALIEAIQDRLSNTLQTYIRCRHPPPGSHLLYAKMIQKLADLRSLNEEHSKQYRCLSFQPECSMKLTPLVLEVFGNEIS
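The screen uses fluorescence polarization to detect compounds that interfere with recruitment of the SRC2-3 coactivator peptide to VDR; plates are read after 2 h at room temperature.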
G9a block: blocks human histone lysine methyltransferase G9a. Q96KQ7. G9a H3K9 monomethylation, AlphaScreen, 2 h. Potency, µM (titrated, usually from 102 µM), without a hit: top-dose activity, negative = inhibition, most hits filed as inhibitors. actives 8.8% (n = 350,000). AID 504332; also: potency is read from the fitted curve at half-maximal effect; nearly all actives have a fitted effect of over 75% in size
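Signal arises when biotinylated H3K9 peptide, once monomethylated, bridges streptavidin donor and antibody-captured acceptor beads. Enzyme at 20 nM was preincubated 15 min with test compounds; peptide 500 nM and SAM 20 uM then reacted for 2 h.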
Sfp inh: Sfp phosphopantetheinyl transferase inhibition | Potency, µM, without a hit: largest response in the series, negative = inhibition, actives largely listed as inhibitors | Biochemical Sfp PPTase activity, qHTS | Q9F4F7 | actives 3.5% (n = 310,000);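 also: the enzyme is Sfp with the accession as filed and its product quenches rhodamine fluorescence; potency is read from the fitted curve at half-maximal effect; 0% = enzyme reaction without inhibitor and -100% = no enzyme wells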
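Sfp 15 nM + cpd, 15 min RT; start w/ rhodamine-CoA 5 uM, BHQ-2-YbbR 12.5 uM (final); 50 mM Hepes pH 7.6, 10 mM MgCl2, 0.01% NP-40, 0.01% BSA; read 525/598 nm at 0 and 30 min.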
CCT chaperon mod: modulators of cytosolic chaperonin (CCT/TRiC) activity; purified chaperonin ATPase assay, HTRF ADP detection, 30 min; activity change, % (concentration not given with the values), hits read low; actives 0.3% (n = 360,000); in the data active = activity change below about -30%
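TRiC at 40 or 20 nM final (batch-dependent) in 30 mM Tris pH 7.4, 100 mM KCl, 5 mM MgCl2, 1 mM DTT, with compound at single 76 uM and 10 uM ATP, 30 min at 37 deg C. ADP detected by HTRF Transcreener, 665/615 ratio.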
* hit, by the source's call; ? = inconclusive; / = not tested or not shown; [ ] = remark or other dose. Shown are actives, neighbours in structure and some others; about 10% of the full set was active somewhere. Unless noted, calls follow the shape of the dose curve; as a rule, active = well fitted curve in the direction sought with a large enough effect; inconclusive = small, poorly fitted or top-dose-only effect, or another doubt; inactive = no such curve, though single readings can be large; an effect the other way counts as inactive or inconclusive. Unless noted, % is scaled to controls: 0 for no effect and ±100 for the full control effect.

SMILES	MmCpn inh	PLK1 PBD inh	VDR inh	G9a block	Sfp inh	CCT chaperon mod
CC(=O)c1ccc2c(c1)C1C=CCC1C(C(=O)O)N2 (stereo not drawn)	-3%	7.5µM*	-16%	-174%[12.7 µM]	-20%	-2
CCOc1ccc(-n2nc(CO)c(C(=O)NCc3ccc(Cl)cc3)n2)cc1	/	/	4%	11%[59 µM]	/	/
COc1ccccc1C(=O)O/N=C1/CCCc2c1ccc(OC)c2[N+](=O)[O-]	0%	-27%	10%	50µM*	11%	1
O=C(Nc1ccccc1)[C@@H]1[C@@H]2C(=O)N(c3ccc(F)cc3)C(=O)[C@@H]2[C@H]2C=CC=NN21	0%	-5%	6%	/	35µM*	-1
C/C(CCC(=O)OC[C@@H]1O[C@H](C#Cc2ccccc2)C=C[C@@H]1Oc1ccc(C)cc1)=N/O[C@@H](C)CN1CCCCc2nc(C)c(C)cc21	/	/	/	/	8%	/
Cc1ccc(-n2c(SCc3ccccc3C)nc3[nH]ncc3c2=O)cc1C	/	/	5%	-34%[59 µM]	/	/
O=C1CS(=O)(=O)C2(C(=O)Nc3ccccc32)N1c1cccc(Cl)c1 (stereo not drawn)	/	/	6%	22µM*	/	/
Cc1ccc(NC(=O)CCS(=O)(=O)c2cccc3nsnc23)c(C)c1	/	/	-9%	3%[59 µM]	/	/
Cc1cc(C(=O)CSc2nc(N)cc(N)n2)c(C)n1C1CC1	-2%	?	-12%	?	-25%	1
CC(=O)NN=C1CCC(c2ccccc2)CC1 (stereo not drawn)	0%	-4%	21%	-13%[59 µM]	-3%	-1
CCOC(=O)c1c(NC(=O)Cn2nc(C(F)F)cc2C(F)F)sc(C)c1C	2%	-3%	-10%	?	15%	-10
COc1ccccc1CCNC(=O)c1cccn1-c1nnc(N2CCCC2)s1	/	/	1%	-6%[59 µM]	/	/
COc1cc(Cl)c(C)cc1Nc1ncnc2c1nc1n2CCCC1	/	/	4%	-10%[59 µM]	/	/
C=CCN1C(=O)NC(c2ccc(OC)cc2)(C(F)(F)F)S/C1=C(\C#N)c1nnc(N2CCOCC2)n1-c1ccccc1 (stereo not drawn)	0%	?	-24%	17%	7%	-2
C=CCNCCCCOc1ccc(OCc2ccccc2)cc1	0%	-10%	5%	10µM*	-16%	2
CCCCn1c(N)c(N(CCOC)C(=O)c2cc3c(s2)CCC(C)C3)c(=O)[nH]c1=O (stereo not drawn)	?	-1%	-4%	35µM*	/	-6
O=C(CSc1ccccn1)Nc1nonc1[N+](=O)[O-]	4%	?	-6%	/	45µM*	1
COc1cccc(CNCC(O)COc2ccc(C(=O)c3ccccc3)cc2)c1 (stereo not drawn)	-2%	-1%	-2%	10µM*	-24%	0
CC(C)OCCCn1c(=O)c2ccccc2n2c(-c3ccc(F)cc3)nnc12	/	/	3%	28µM*	/	/
COC(=O)c1ccc(C(NC(=O)OCc2ccccc2)/C(=C/[C@@H](C)C(=O)NCc2ccc(OC)c(O)c2)c2cccnc2)cc1 (stereo partly drawn)	/	/	/	/	-8%	/
CCN(CC)c1ccc(NC(=O)COC(=O)/C=C/c2nc3ccccc3s2)cc1	0%	-5%	-8%	6.3µM*	-10%	-1
COC(=O)c1cc(NC(=O)CCc2c(C)nc3c(c(C)nn3C(C)(C)C)c2C)cc(C(=O)OC)c1	/	/	7%	0%[59 µM]	/	/
CC(=O)c1cc(O)c2ccccc2c1O	-4%	5.3µM*	32µM*	3.2µM*	45µM*	0
N#C/C(=C\c1ccc(O)c(O)c1)C(=O)Nc1cccc2ncccc12	-7%	-10%	?	8.9µM*	-27%	-1
Cc1cc(C)c(C)c(S(=O)(=O)N2CCN(CC(=O)c3c(N)n(Cc4ccccc4)c(=O)n(C)c3=O)CC2)c1C	1%	0%	6%	-6%	5%	0
COc1ccc(Nc2nc(NC(C)(C)C)nc(N3CCOCC3)n2)c(OC)c1	-1%	?	-14%	40µM*	-1%	0
CCOc1ccc(NC(=O)CC2C(=O)N(c3ccccc3)C(=O)N2Cc2ccc3c(c2)OCO3)cc1 (stereo not drawn)	/	/	-9%	8%[59 µM]	/	/
